From PubChem
In the library only some 3.9% were active in any assay of this set; here they are far more common.
HT1080NT lethal: kills 2HG-producing HT-1080-NT fibrosarcoma cells; Potency, µM (highest dose often 46.1 µM), inactives show at the top dose activity, negative = less viability, hits mostly cytotoxic; HT-1080-NT fibrosarcoma viability, CellTiter-Glo ATP luminescence, 48 h; actives 1.6% (n = 360,000);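 also: NT is the 2HG producing partner of a matched IDH1 knockdown line; 0% = DMSO-treated cells and -100% = media-only wells without cells; nearly all actives have a fitted effect of over 55% in size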
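Compounds were tested in concentration-response format on HT-1080-NT cells for 48 hours at 37 degrees C. Cell viability came from CellTiter-Glo luminescence; curves were classified by r2, response magnitude and activity.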
S2 tox: cell viability loss in ATXN counter-screen; S2 cells (HEK-293 line with an ATXN2-luciferase reporter) viability, CellTiter-Fluor protease fluorescence, 24 h; Potency, µM (top dose mostly 56.7 µM), most hits filed as cytotoxic; actives 0.49% (n = 400,000); AID 651635; also: nearly all actives have a fitted effect of over 40% in size
ATXN2 expr inh: ATXN2 expression inhibition; actives 0.72% (n = 360,000); AID 1745845; HEK-293 ATXN2-luciferase reporter, luminescence, 24 h; Potency, µM (top dose mostly 57 µM), for inactives: at the top dose activity change, negative = inhibition, actives largely listed as inhibitors; also: % is scaled to controls: 0 for no effect and ±100 for the full control effect; nearly all actives have a fitted effect of over 55% in size
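ATXN2-luciferase reporter cells (luciferase flanked by upstream and downstream ATXN2 gene portions) were treated 24 h at 37 °C with compounds at up to 57 uM. SteadyGlo luminescence gave expression; GF-AFC fluorescence gave viability.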
HepG2 tox: HepG2 cytotoxicity, counter-screen for TGF-b inhibitors; HepG2 CAGA-GFP viability, ATP luminescence, 18 h; Potency, µM (titrated, usually from 46.1 µM), without a hit: at the top dose activity change, negative = cytotoxicity, hits mostly cytotoxic; actives 0.76% (n = 410,000)
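CellTiter-Glo luminescence gave cytotoxicity after 18 hours at 37 degrees C. The cells were HepG2 CAGA-GFP in 1% FBS DMEM, stimulated with 500 pg/mL TGF-beta after compound addition. %Activity was normalised to no-cell wells (complete cell-killing) and DMSO (no toxicity), and curves were fitted and classified.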
HT1080 IDH1KD tx: kills HT-1080 cells with IDH1 knockdown. actives 2% (n = 360,000). HT-1080 IDH1 knockdown viability, ATP luminescence, 48 h. Potency, µM (series often up to 46.1 µM), for the others: top-dose activity, negative = toxicity, most hits filed as cytotoxic;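 also: 0% = DMSO wells and -100% = cell-free medium wells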
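Viability of IDH1-knockdown HT-1080 fibrosarcoma cells was assessed by CellTiter-Glo after 48 h at 37 °C with titrated compound; concentration-effect curves were classified by fit quality and response size.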
TGFb inhibitor: inhibitors of TGF-b signaling. HepG2 CAGA-GFP TGF-b/SMAD3 reporter, GFP fluorescence, 18 h; TGF-beta stimulated, 500 pg/mL final. Potency, µM (top dose mostly 46.1 µM), for the others: at the highest dose activity, negative = inhibition, actives largely listed as inhibitors. actives 1.2% (n = 410,000); also: % is scaled to controls: 0 for no effect and ±100 for the full control effect; nearly all actives have a fitted effect of over 65% in size
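Inhibition of TGF-beta-driven CAGA-GFP reporter expression in HEPG2 cells is measured by cellular GFP fluorescence after 18 h stimulation with 500 pg/mL recombinant TGF-beta in 1% FBS medium at 37 degrees C.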
* marks the source's active call; other numbers are inactive results; i = inactive; u = inconclusive; x = no result given; ! = a repeat was not active. Calls follow the shape of the dose curve; as a rule, active = well fitted curve in the direction sought with a large enough effect; inconclusive = small, poorly fitted or top-dose-only effect, or another doubt; inactive = no such curve, though single readings can be large; an effect the other way counts as inactive or inconclusive. Potency is read from the fitted curve at half-maximal effect.

SMILES	HT1080NT lethal	S2 tox	ATXN2 expr inh	HepG2 tox	HT1080 IDH1KD tx	TGFb inhibitor
COc1cc(/C=N/NC(=O)c2ccc(O)cc2)ccc1Oc1ccc([N+](=O)[O-])cn1	u	i	x	-2%	18µM*	-25%
COc1ccc(NC(=O)C#Cc2ccccc2)cc1OC	u	i	2%	2%	18µM*	-28%
CCc1ccc(NC(=O)CSc2nc3ncccc3[nH]2)cc1	x	x	x	-28%	x	-26%
CCOc1ccc(C(=O)C2CCN(CC(=O)Nc3ccccc3N3CCOCC3)CC2)cc1	u	i	u	-13%	u	14µM*
COc1ccc(-c2nc3ccccc3n2Cc2ccc(C)cc2)cc1	u	i	11%	-7%	u	u
CCC(C)NC(=O)c1ccc2nc(-c3ccco3)c(-c3ccco3)nc2c1 (stereo not given)	x	x	x	-19%	x	-15%
CC(=O)c1cccc(NC(=S)NC(=O)c2ccc(C)cc2)c1	0%	i	85%	6%	-3%	-10%
Cc1noc(C)c1S(=O)(=O)N1CCCC(C(=O)Nc2ccc(C(C)C)cc2)C1 (stereo not given)	x	i	1%	0%	x	-3%
CC(C)c1c(C(=O)N(C)C2CCN(C)CC2)cnn1-c1nccc(-c2ccco2)n1	x	i	x	x	x	x
COc1ccc(C2c3c(ncn(CCCO)c3=N)Oc3ccc4ccccc4c32)cc1OC (stereo not given)	u	u	u	-63%	23µM*	u
CCCCN(C=O)c1c(CC)nc2ccc(C(=O)Nc3cc(-c4ccccc4)ccc3OC)cn12	u	i	u	-11%	u	7.1µM*
Cc1cnc(NC(=O)C2CC(=O)N(c3ccc4c(c3)OCCO4)C2)s1 (stereo not given)	0%	i	0%	-21%	-16%	u
Cc1ccc(C)c(N2CCN(S(=O)(=O)c3ccc4[nH]c5c(c4c3)CCCC5)CC2)c1	x	i	-14%	-7%	x	13µM*
C#C[C@]1(O)CC[C@H]2[C@@H]3CCc4cc(OC5CCCC5)ccc4[C@H]3CC[C@@]21C	16µM*	32µM*	u	-1%	21µM*	9%
Cc1cc(N2CCC(C(=O)Nc3ccccc3Cl)CC2)n2nc(C)c(-c3ccc(Cl)cc3)c2n1	x	i	1%	-5%	x	-4%
Cc1cccc2sc(N(CCCN(C)C)C(=O)c3ccc(Cl)s3)nc12	-18%	u	22µM*!	-17%	u	u
N#CC1=C(N)Oc2cc(N)ccc2C1C1CCCCC1 (stereo not given)	21µM*	i	-14%	-8%	8.2µM*	-13%
CN1CCN(N)CC1	x	i	-4%	x	x	x
CCCOc1ccc(C(=O)NNC(=S)NC(=O)c2ccccc2)cc1	u	i	x	-16%	u	-13%
O=C(NCCN1CCC(n2c(=O)[nH]c3ccccc32)CC1)c1ccc(Cl)cc1	u	i	-34%	x	-19%	x
COc1ccc2sc(-c3ccccc3OC)c(-c3ccc(OCCN(C)C)cc3)c2c1	u	x	u	16µM*	u	16µM*
Cc1ccc2c(c1)c(=O)c(C(=O)c1ccccc1)cn2Cc1ccccc1F	x	i	1%	-6%	x	-3%
O=C(C1CCCN(S(=O)(=O)c2cccc3nsnc23)C1)N1CCN(c2ccccc2)CC1 (stereo not given)	x	u	u	-3%	x	u
COc1cccc(NC(=O)CSC2=Nc3ccccc3C3=NC(CCC(=O)NC4CCCCC4)C(=O)N23)c1 (stereo not given)	x	x	x	2%	x	38%
Cc1ccc(C(C)C)c(OCC(=O)N2CCC(c3nc4ccccc4o3)CC2)c1	x	x	x	-111%	x	u
SMILES	HT1080NT lethal	S2 tox	ATXN2 expr inh	HepG2 tox	HT1080 IDH1KD tx	TGFb inhibitor
Nc1nonc1-n1nnc(C(=O)N/N=C/c2ccc(OCc3ccc(F)cc3)cc2)c1COc1ccccc1	18µM*	i	-3%	-44%	u	-23%
O=C(Cc1ccc2c(c1)OCO2)N1CCOc2ccc(CN3CCOCC3)cc2C1	x	i	x	x	x	x
C/C(=N\NC(=O)c1cccc2ccccc12)c1cccnc1	-28%	i	1%	-6%	u	-8%
COCCNC(=O)C1(C)Cc2c(-c3cccc(C(N)=O)c3)ccnc2O1 (stereo not given)	12%	i	14%	-15%	2%	-9%
COc1ccc(-c2[nH]ncc2N=Nc2cc(C)cc(C)c2)cc1	18µM*	u	-39%	-17%	21µM*	-29%
CCCS(=O)(=O)c1nnnn1-c1cccc(OC)c1	10µM*	x	u	18µM*	6.3µM*	u
CCOc1ccc2[nH]c3c(N4CCC5(CC4)OCCO5)ncnc3c2c1	u	i	u	10%	23µM*	-16%
COc1ccc(CCC(=O)NCc2nc3cccnc3n2Cc2ccc(C)cc2)cc1	x	x	x	-22%	x	x
COc1cccc(/C=N/NC(=O)CNC(=O)c2cccnc2)c1O	u	i	u	0%	12µM*	0%
C/C(=N\NC(=O)c1cc(C)nc2ccccc12)c1ccncc1	u	i	-6%	-5%	7.3µM*	0%
O=[N+]([O-])c1ccc(O)c2cccnc12	10%	u	-5%	-2%	0%	-2%
Nc1ccc(N(c2ccccc2)c2ccc(N)cc2)cc1	16µM*	i	u	-29%	21µM*	-10%
C/C(=N/NC(=O)c1ccccn1)c1ccc(O)cc1	0%	i	x	-3%	-5%	5%
COc1ccc(NC(=O)Nc2cc(C(=O)NCc3ccc(C)cc3)ccc2N2CCCC2)cc1	x	i	-4%	-7%	x	5%
CC1CN(CC(O)COC(c2ccc(Cl)cc2)c2ccc(Cl)cc2)CC(C)O1 (stereo not given)	u	u	u	16µM*	u	u
O=C(Cn1c(=O)nc(-c2ccccc2F)c2cc(Cl)ccc21)Nc1ccccc1C(F)(F)F	x	x	x	2%	x	23%
COc1ccc(-c2cc(C(=O)N3CCc4c(cnc(C)c4CNC(=O)c4ccsc4)C3)[nH]n2)cc1	x	i	x	x	x	x
